# Experimental data taken from PubChem BioAssay AID1347056 (Sanford-Burnham Center for Chemical Genomics, 2019).
# Among all 360,000 compounds or so, about 3,600 (1%) were called active. The sample holds actives, similar compounds and a random draw of the others, so the mix is not that of the screen.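 How the source made its calls: active means compounds whose plate-normalised and pattern-corrected inhibition of the luciferase reporter signal at the single screening dose is 50% or more; inactive means the rest.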
# Test: TROY pathway blockers in reporter cells – Q293 LMP1-TROYcd cells, NF-kB luciferase, uHTS, primary screen (AID 1347056)
# Conditions: 4 h, at 10 µM, active compounds read high
row,SMILES,inhibition
1,CN(Cc1cn(Cc2ccc(C(F)(F)F)cc2)nn1)C1CN(Cc2cn(Cc3ccc(C(F)(F)F)cc3)nn2)S(=O)(=O)C1 (configuration not stated),14.4% (inactive)
2,COc1ccccc1OCCNc1cc(N2CCOCC2)ccc1[N+](=O)[O-],-25% (inactive)
3,COCCNc1nc(NCc2ccc(NC(C)=O)cc2)c2sccc2n1,8.19% (inactive)
4,Cc1cc(C(=O)COC(=O)C2CC2)c(C)n1-c1ccc(F)cc1,90.5% (active)
5,O=C(Cc1ccccc1)Nc1ccc(NC(=O)c2cccnc2)cc1,17.2% (inactive)
6,Cc1cccc(OC(=O)c2sc3ncn(C)c(=O)c3c2C)c1,-27.1% (inactive)
7,CCn1c(CC(=O)Nc2ccccc2C)nnc1SCC(=O)NC1=NCCS1,11% (inactive)
8,COc1ccc(NC(=O)C2C3CCC(O3)C2C(=O)O)cc1OC (configuration not stated),8.24% (inactive)
9,O=C1CSC(=S)N1c1ccc(Cl)c(Cl)c1,33.2% (inactive)
10,O=C1c2ccccc2C2=Nc3ccccc3SC(c3ccccc3F)C12 (configuration not stated),63.5% (active)
11,Cn1c(-c2ccc(C(F)(F)F)cc2)cc2onc(-c3ccccc3)c2c1=O,69.6% (active)
12,COc1cc2c(cc1OC)CN(C(=O)c1ccc(S(=O)(=O)N3CCCCCC3)cc1)CC2,-2.54% (inactive)
13,COc1ccc(C2=NO[C@@H]3C(=O)N(Cc4ccccc4)C(=O)[C@H]23)cc1OC,-14.4% (inactive)
14,CCNS(=O)(=O)c1ccc(CCC(=O)N2CCN(c3cc(Cl)ccc3C)CC2)cc1,26.1% (inactive)
15,Cc1cccc(-n2c(SCC(N)=O)nc3c(c2=O)C2(CCCCC2)Cc2ccccc2-3)c1,51% (active)
16,CCN(CC)C(=O)C1CCC(C)(C(=O)O)C1(C)C (configuration not stated),7.66% (inactive)
17,O=S1(=O)CC(NCc2ccccc2)C(Nc2ccc(Cl)cc2)C1 (configuration not stated),57% (active)
18,CC(C)n1cnc2c(Nc3cccc(Cl)c3)nc(N(CCO)CCCO)nc21,50.8% (active)
19,Cc1noc(C)c1C(=O)NCC1COc2ccccc2O1 (configuration not stated),7.74% (inactive)
20,Cc1ccc2c(C)c(C(=O)N3CCN(c4ccncc4)CC3)oc2c1C,5.65% (inactive)
21,O=C(Nc1cccc(S(=O)(=O)Nc2ccc(Cl)cc2)c1)c1ccc2c(c1)OCCO2,56.2% (active)
22,O=C(Nc1ccc2c(c1)OCCO2)c1ccc(Cl)c(S(=O)(=O)N2CCCCC2)c1,54.4% (active)
23,O=C(N/N=C/c1ccsc1)c1cc(O)cc(O)c1,-3.65% (inactive)

row,SMILES,inhibition
1,COc1ccc(/C=N/Nc2ncnc3sc4c(c23)CCCC4)cc1O,82.7% (active)
2,O=C(Cn1c(NCCO)nc2ccccc21)c1ccc(Cl)cc1Cl,22.3% (inactive)
3,CCCCNC(=O)C[C@@H]1C[C@@]2(C(=O)OCC)CCC=C2N(Cc2ccco2)C1=O,1.34% (inactive)
4,CC1=CC(=NNS(=O)(=O)c2ccc([N+](=O)[O-])cc2)CC(C)(C)C1,-0.66% (inactive)
5,COc1ccccc1C1C(C#N)=C(N)Oc2c1c(-c1ccccc1)nn2-c1ccccc1 (configuration not stated),62% (active)
6,Cc1ccccc1OCC(=O)Nc1nc(C)c(C(=O)N(C)C)s1,-13.4% (inactive)
7,O=C(Nc1ccc2c(c1)OCO2)C1CC1(Cl)Cl (configuration not stated),-31.7% (inactive)
8,CSc1nc(N(C)NC(=O)c2cccc(C)c2)c2ccccc2n1,25.9% (inactive)
9,O=C(Nc1ccccc1F)c1ccc(Cn2cc(Br)cn2)cc1,-34.2% (inactive)
10,CCOC(=O)C1(S(=O)(=O)c2ccc(Cl)cc2)CCN(Cc2ccccc2)CC1,-14.2% (inactive)
11,CC1Cc2ccccc2N1S(=O)(=O)c1c(N)n(C)c(=O)n(C)c1=O (configuration not stated),0.15% (inactive)
12,O=C(CSc1nc2[nH]ncc2c(=O)[nH]1)Nc1ccc(F)cc1,-9.77% (inactive)
13,COc1ccc2nc(-c3ccccn3)ccc2c1,6.94% (inactive)
14,Cc1nn(C(C)(C)C)c(OC(=O)CC(C)C)c1S(=O)(=O)c1ccccc1,12.4% (inactive)
15,Cc1ccc(NC(=O)C2CCCN(S(=O)(=O)c3c(C)noc3C)C2)c(C)c1 (configuration not stated),-7.46% (inactive)
16,CCOC(=O)CCC(NC(=O)c1ccc(CNc2nc3cc(C(F)(F)F)ccc3nc2C(=O)OCC)cc1)C(=O)OCC (configuration not stated),-25.2% (inactive)
17,Cc1ccc(S(=O)(=O)N2CCC3(CC2)OCCO3)c(C)c1,5.19% (inactive)
18,O=C(Nc1ncccc1O)c1ccc(S(=O)(=O)N2CCCCCC2)cc1,-10.3% (inactive)
19,Cc1ccc(C(=O)Nc2ccc3c(c2)OCCO3)cc1S(=O)(=O)N1CCOCC1,-52% (inactive)
20,CCOC(=O)N1CCN(C(=O)c2ccc3c(=O)n(CCc4ccc(OC)c(OC)c4)c(=O)[nH]c3c2)CC1,1.87% (inactive)
21,Oc1cccc2ccc(/C=C/c3ccc(Br)s3)nc12,45.8% (inactive)
22,Cc1ccc(S(=O)(=O)N(C)CC(=O)OCC(=O)Nc2ccccc2)cc1,-10.3% (inactive)
23,CC1=CC=CN2C1=NC(=O)CC2(C)C(=O)N(CC(=O)NC1CCCC1)c1ccccc1C (configuration not stated),6.68% (inactive)

row,SMILES,inhibition
1,CC(NCC(=O)Nc1cc(Cl)cc(Cl)c1)c1ccccc1 (configuration not stated),17.5% (inactive)
2,COc1ccc(N(CC(=O)NCc2ccc(F)cc2)C(=O)CCC(=O)Nc2nccs2)cc1,-6.88% (inactive)
3,CCOc1ccc(NS(=O)(=O)c2ccc(Cl)c(C(=O)N(C)Cc3cccnc3)c2)cc1,-2.69% (inactive)
4,Cc1ccccc1CSc1nnc(-c2ccccc2)c(=O)[nH]1,-16.6% (inactive)
5,CC(C)(C)C(=O)Nc1ccc(C(=O)N/N=C/c2ccccc2OC(=O)c2ccc(Cl)cc2Cl)cc1,-17% (inactive)
6,Cc1ccc(Cc2c(-c3ccc(Cl)cc3)nc3c4ccccc4ccn23)cc1,4.34% (inactive)
7,Cc1ccc(-c2csc(NC(=O)Cn3[nH]c(=O)c4ccccc4c3=O)n2)cc1,55.9% (active)
8,Cc1csc(NC(=O)CSc2nc(=O)cc(N)n2-c2ccc(F)cc2)n1,-68.1% (inactive)
9,O=C(Nc1ccc(N2CCOCC2)nc1)c1c(F)cccc1F,-14.2% (inactive)
10,CN(C)S(=O)(=O)c1ccc2oc(SCC(=O)Nc3ccccc3F)nc2c1,-36.4% (inactive)
11,COc1cccc(-c2nnc(NC(=O)c3ccc(S(=O)(=O)N(CC(C)C)CC(C)C)cc3)o2)c1,12.8% (inactive)
12,COc1ccc(C(=O)Nc2ccccc2C(=O)N/N=C/c2ccc(O)c(OC)c2)cc1,84.9% (active)
13,O=C(NCCc1ccccn1)c1cc(-c2ccc(Cl)cc2)nc2ccccc12,15.8% (inactive)
14,COC(=O)[C@H](Cc1ccccc1)NC(=O)[C@@H]1C[C@H]1[C@@H](NC(=O)OCc1ccccc1)c1ccccc1,5.51% (inactive)
15,S=C(NCc1ccco1)Nc1ccc2c(c1)OCCO2,8.28% (inactive)
16,O=C(O)C1C2C=CC(C2)C1C(=O)N1CCN(CCO)CC1 (configuration not stated),-8.15% (inactive)
17,COc1ccc(OC)c(NC(=O)CN(C)CCOc2ccc(Br)cc2)c1,9.37% (inactive)
18,COc1ccccc1NC(=S)N1CCN(C(c2ccccc2)c2ccccc2)CC1,16.1% (inactive)
19,C=CCN(c1ccccc1C(=O)NCC(=O)OCC)S(=O)(=O)c1ccc(C)cc1,1.62% (inactive)
20,CCNc1nc(NC(C)C)nc(N2CC(=O)N(CC(=O)OCC)C2=N)n1,19.4% (inactive)
21,O=C(Cc1ccccc1)N1CCN(S(=O)(=O)c2ccc([N+](=O)[O-])cc2)CC1,-0.47% (inactive)
22,CSCCNCc1cn(-c2ccc(F)cc2F)nc1-c1ccccc1C,1.03% (inactive)
23,COc1ccc(/C=C2/SC(=O)N(CCCCCC(=O)Nc3ccccc3C(=O)O)C2=S)cc1,62.8% (active)

row,SMILES,inhibition
1,COCCCNC(=O)C1CCC(CNS(=O)(=O)c2ccc(OC)cc2)CC1 (configuration not stated),-8.61% (inactive)
2,O=C1/C(=C\Nc2ccccc2)CCN1c1ncccn1,-49.4% (inactive)
3,COc1cccc2c1C(=O)c1c(O)c3c(c(O)c1C2=O)CC(O)(C(C)=NNC(=O)c1ccc(Cl)c(Cl)c1)CC3OC1CC(N)C(O)C(C)O1 (configuration not stated),69.6% (active)
4,OC1CCCN(c2ncnc3c2nnn3Cc2c(F)cccc2Cl)C1 (configuration not stated),-10.3% (inactive)
5,O=S(=O)(Cc1cc(Sc2ccccc2)nc(-c2ccccc2)n1)c1ccccc1,-3.96% (inactive)
6,CCS(=O)(=O)N1Cc2ccccc2CC1C(=O)Nc1nc2ccc(F)cc2s1 (configuration not stated),42.9% (inactive)
7,C=CCn1c2c(c3ccccc31)CCC2,-7.49% (inactive)
8,COc1ccc(C2/C(=C(/O)c3ccc4c(c3)CC(C)O4)C(=O)C(=O)N2Cc2ccncc2)cc1 (configuration not stated),-12.1% (inactive)
9,COc1ccccc1-n1nnnc1S(=O)(=O)Cc1ccc(Cl)cc1,68.3% (active)
10,c1ccc(-c2cc3c(NCC4COc5ccccc5O4)ncnc3s2)cc1 (configuration not stated),59.3% (active)
11,COc1cc2c(cc1OC)C(=O)NCC(C)(C)O2,32.5% (inactive)
12,C[N+](C)(C)CCNC(=O)c1c[nH]c2ccccc12,-5.29% (inactive)
13,N/C(=N\OC(=O)c1ccc([N+](=O)[O-])cc1)c1ccccn1,-41.5% (inactive)
14,Cc1cccc(C(=O)Nc2ccc3c(c2)C(=O)N(CC(C)C)C3=O)c1,-12.3% (inactive)
15,CCOC(=O)C1CCCN(C(=O)Cn2ncc3c(=O)oc4ccc(C)cc4c32)C1 (configuration not stated),1.47% (inactive)
16,CN(CC(=O)NCc1ccncc1)S(=O)(=O)c1ccc(Br)cc1,0.22% (inactive)
17,Cc1noc(C)c1COc1cccc(C(=O)Nc2cccnc2)c1,11.8% (inactive)
18,COC(=O)Cc1cc(=O)oc2c(C)c(O)ccc12,11.1% (inactive)
19,COc1cccc(N2CCN(C(=O)C3CCCN(S(=O)(=O)c4cnc[nH]4)C3)CC2)c1 (configuration not stated),-3.43% (inactive)
20,O=C(Nc1nnc(COc2ccccc2)s1)Nc1ccccc1F,-7.72% (inactive)
21,CN(CC(=O)NC1CCCC1)S(=O)(=O)c1cnc[nH]1,7.95% (inactive)
22,CC(C)c1cc(C(=O)O)on1,-0.05% (inactive)
23,COc1ccc(Nc2ncnc3ccc(Br)cc23)c(OC)c1,84.4% (active)
